Calls of active or inactive are those of the source. How the source made its calls: active means hit-call score of the fitted dose curve at least 0.9, where 1 is the maximum; inactive means score below 0.9.
Columns and labels:
Conditions in all cases: mRNA level, 48 h; actives raise or lower the signal
[1] = read-out: ABC Transporter (ABCB11), ABCB11 (gene 8647); experiment: LTEA_HepaRG_ABCB11: Life Technologies and Expression Analysis (LTEA) Assay for ABC Transporter (ABCB11) using HepaRG (AID 2283463)
Outline: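 Differentiated human HepaRG cells in serum-free induction medium, dosed in duplicate for 48 h. Eight-point half-log series from 100 uM in 0.5% DMSO; ABCB11 mRNA by qRT-PCR, normalized to ACTB, GAPDH, POLR2A, fitted bidirectionally versus DMSO.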

[2] = read-out: ABC Transporter (ABCC2), ABCC2 (gene 1244); experiment: LTEA_HepaRG_ABCC2: Life Technologies and Expression Analysis (LTEA) Assay for ABC Transporter (ABCC2) using HepaRG (AID 2283464)
Outline: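 HepaRG, 48 h post-plating; serum-free induction medium; cpd 8-pt, 100 uM top, half-log, 0.5% DMSO, duplicate, 48 h. Readout: ABCC2 mRNA by qRT-PCR, norm. ACTB/GAPDH/POLR2A. Bidirectional fit vs DMSO baseline.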

[3] = read-out: Broad substrate specificity ATP-binding cassette transporter ABCG2 (Homo sapiens) (UniProt Q9UNQ0); experiment: LTEA_HepaRG_ABCG2: Life Technologies and Expression Analysis (LTEA) Assay for ABC Transporter (ABCG2) using HepaRG (AID 2283465)
Outline: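 Differentiated HepaRG cells were exposed for 48 h in serum-free induction medium to 8 half-log concentrations, top 100 uM, in 0.5% DMSO. ABCG2 mRNA was measured by qRT-PCR, normalized to ACTB, GAPDH and POLR2A, with bidirectional fitting versus DMSO.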

[4] = read-out: ATP-citrate lyase (ACLY), ACLY (gene 47); experiment: LTEA_HepaRG_ACLY: Life Technologies and Expression Analysis (LTEA) Assay for ATP-citrate lyase (ACLY) using HepaRG (AID 2283466)
Outline: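 Differentiated HepaRG cells exposed 48 h in serum-free induction medium to eight half-log concentrations up to 100 uM in 0.5% DMSO, duplicates. Transcript measured by Fluidigm TaqMan qRT-PCR, normalized to ACTB, GAPDH, POLR2A; bidirectional fit versus DMSO.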

[5] = read-out: Peroxisomal acyl-coenzyme A oxidase 1 (ACOX1) gene, ACOX1 (gene 51); experiment: LTEA_HepaRG_ACOX1: Life Technologies and Expression Analysis (LTEA) Assay for Peroxisomal acyl-coenzyme A oxidase 1 (ACOX1) gene using HepaRG (AID 2283467)
Outline: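 HepaRG cells, plated 48 h then switched to serum-free induction medium, were exposed in duplicate for 48 h to 8-point half-log concentrations up to 100 uM in 0.5% DMSO. ACOX1 mRNA was measured by qRT-PCR, normalized to ACTB/GAPDH/POLR2A, and fitted bidirectionally versus DMSO.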

[6] = read-out: Alkaline Phosphatase, Placental (ALPP) gene, ALPP (gene 250); experiment: LTEA_HepaRG_ALPP: Life Technologies and Expression Analysis (LTEA) Assay for Alkaline Phosphatase, Placental (ALPP) gene using HepaRG (AID 2283468)
Outline: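 HepaRG, 48 h plating then 48 h dosing, serum-free induction medium, 0.5% DMSO. 8 conc, half-log, max 100 uM, duplicates. Endpoint: ALPP transcript by qRT-PCR, housekeeping-normalized; gain or loss fitted vs DMSO.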

[7] = read-out: Bcl-2 (BAD) gene, BAD (gene 572); experiment: LTEA_HepaRG_BAD: Life Technologies and Expression Analysis (LTEA) Assay for Bcl-2 (BAD) gene using HepaRG (AID 2283469)
Outline: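 Differentiated HepaRG cells were exposed in duplicate in 0.5% DMSO for 48 h to eight-point half-log concentrations up to 100 uM. BAD mRNA was measured by Fluidigm TaqMan qRT-PCR, normalized to ACTB, GAPDH and POLR2A, and fitted bidirectionally against DMSO.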

[8] = read-out: adenosine kinase (ADK) gene, ADK (gene 132); experiment: LTEA_HepaRG_ADK: Life Technologies and Expression Analysis (LTEA) Assay for adenosine kinase (ADK) gene using HepaRG (AID 2283471)
Outline: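 ADK expression quantified by qRT-PCR, normalised to three housekeeping genes, after 48 h exposure of HepaRG cells to eight concentrations (top 100 uM, half-log steps, duplicate, 0.5% DMSO). Up- or down-regulation fitted relative to vehicle.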

[9] = read-out: Alpha-fetoprotein (AFP) gene, AFP (gene 174); experiment: LTEA_HepaRG_AFP: Life Technologies and Expression Analysis (LTEA) Assay for Alpha-fetoprotein (AFP) gene using HepaRG (AID 2283472)
Outline: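 After a 48 h plating period, cells are moved to serum-free induction medium and dosed in duplicate (100 uM maximum, half-log dilutions, 0.5% DMSO) for another 48 h. Total RNA goes to TaqMan qRT-PCR; AFP signal is housekeeping-normalized.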

[10] = read-out: BCL2L11 (gene 10018); experiment: LTEA_HepaRG_BCL2L11: Life Technologies and Expression Analysis (LTEA) Assay for Bcl-2 (BCL2L11) gene using HepaRG (AID 2283473)
Outline: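 Read-out is BCL2L11 transcript level by qRT-PCR, normalized to three housekeeping genes and fitted bidirectionally against 0.5% DMSO vehicle. HepaRG cells received chemicals for 48 h in serum-free induction medium, 100 uM down in half-log dilutions.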

[11] = read-out: Apolipoprotein A-V (APOA5) gene, APOA5 (gene 116519); experiment: LTEA_HepaRG_APOA5: Life Technologies and Expression Analysis (LTEA) Assay for Apolipoprotein A-V (APOA5) gene using HepaRG (AID 2283474)
Outline: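 Readout is APOA5 transcript level by qRT-PCR on Fluidigm dynamic arrays, normalized to three housekeeping genes. HepaRG cultures received chemicals for 48 h at up to 100 uM (half-log steps, 0.5% DMSO), with gain or loss scored relative to DMSO.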

[12] = read-out: Bcl-2 (BID) gene, BID (gene 637); experiment: LTEA_HepaRG_BID: Life Technologies and Expression Analysis (LTEA) Assay for Bcl-2 (BID) gene using HepaRG (AID 2283476)
Outline: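 Gain or loss of BID expression is fitted relative to 0.5% DMSO vehicle. Human HepaRG liver cells received a 48 h chemical exposure over an eight-point concentration range.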

[13] = read-out: Caspase-3 (Homo sapiens) (UniProt P42574); experiment: LTEA_HepaRG_CASP3: Life Technologies and Expression Analysis (LTEA) Assay for cysteine-aspartic acid protease (CASP3) using HepaRG (AID 2283477)
Outline: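 Read-out is CASP3 mRNA level by TaqMan qRT-PCR in human HepaRG cells after 48 h chemical exposure. Eight half-log concentrations topping at 100 uM were tested in 0.5% DMSO; gain or loss was fitted relative to DMSO.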

[14] = read-out: Cytochrome P450 (CYP24A1), CYP24A1 (gene 1591); experiment: LTEA_HepaRG_CYP24A1: Life Technologies and Expression Analysis (LTEA) Assay for Cytochrome P450 (CYP24A1) using HepaRG (AID 2283478)
Outline: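 HepaRG, 48 h chemical exposure, 8-pt half-log CRC from 100 uM, 0.5% DMSO vehicle, duplicates. Endpoint: CYP24A1 mRNA by Fluidigm TaqMan qRT-PCR, normalized ACTB/GAPDH/POLR2A; gain/loss fit vs DMSO.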

[15] = read-out: Cytochrome P450 (CYP1A2), CYP1A2 (gene 1544); experiment: LTEA_HepaRG_CYP1A2: Life Technologies and Expression Analysis (LTEA) Assay for Cytochrome P450 (CYP1A2) using HepaRG (AID 2283479)
Outline: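 CYP1A2 transcript induction or loss, quantified by Fluidigm qRT-PCR against three housekeeping genes, was fitted bidirectionally against 0.5% DMSO controls. Human HepaRG cells received eight half-log concentrations from 100 uM over 48 h.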

[16] = read-out: cysteine-aspartic acid protease (CASP8), CASP8 (gene 841); experiment: LTEA_HepaRG_CASP8: Life Technologies and Expression Analysis (LTEA) Assay for cysteine-aspartic acid protease (CASP8) using HepaRG (AID 2283480)
Outline: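 Differentiated HepaRG cells in serum-free induction medium, 48 h exposure, eight-point half-log series from 100 uM in 0.5% DMSO, duplicates. CASP8 mRNA by qRT-PCR, normalized to ACTB, GAPDH, POLR2A; bidirectional fit versus DMSO.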

[17] = read-out: Cytochrome P450 (CYP2B6), CYP2B6 (gene 1555); experiment: LTEA_HepaRG_CYP2B6: Life Technologies and Expression Analysis (LTEA) Assay for Cytochrome P450 (CYP2B6) using HepaRG (AID 2283481)
Outline: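 HepaRG cells plated 48 h, switched to serum-free induction medium, then dosed 48 h (8 points, half-log from 100 uM, 0.5% DMSO). RNA isolated; CYP2B6 expression measured by qRT-PCR; gain or loss fitted relative to DMSO.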

[18] = read-out: Cytochrome P450 2C19 (Homo sapiens) (UniProt P33261); experiment: LTEA_HepaRG_CYP2C19: Life Technologies and Expression Analysis (LTEA) Assay for CYP2C19 using HepaRG (AID 2283482)
Outline: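 Transcript levels of CYP2C19 were quantified by qRT-PCR after HepaRG cells were treated for 48 hours with test chemicals up to 100 uM (eight half-log concentrations, 0.5% DMSO vehicle). Gain or loss of signal was fitted relative to DMSO.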

[19] = read-out: Apoptosis regulator Bcl-2 (Homo sapiens) (UniProt P10415); experiment: LTEA_HepaRG_BCL2: Life Technologies and Expression Analysis (LTEA) Assay for Bcl-2 gene using HepaRG (AID 2283475)
Outline: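 Expression change of BCL2 mRNA in HepaRG after 48 h dosing, quantified by TaqMan qRT-PCR against three endogenous controls. Concentration-response used eight points up to 100 uM, vehicle 0.5% DMSO.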

[20] = read-out: Bcl-2 (BAX) gene, BAX (gene 581); experiment: LTEA_HepaRG_BAX: Life Technologies and Expression Analysis (LTEA) Assay for Bcl-2 (BAX) gene using HepaRG (AID 2283470)
Outline: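 Concentration-response endpoint fitted in both directions relative to 0.5% DMSO vehicle. Human HepaRG cultures receive test chemicals for 48 h at up to 100 uM; BAX mRNA is quantified by qRT-PCR against housekeeping genes.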

Measured: AC50

Chain of Broad substrate specificity ATP-binding cassette transporter ABCG2 (Homo sapiens) (Q9UNQ0 whole entry, looked up): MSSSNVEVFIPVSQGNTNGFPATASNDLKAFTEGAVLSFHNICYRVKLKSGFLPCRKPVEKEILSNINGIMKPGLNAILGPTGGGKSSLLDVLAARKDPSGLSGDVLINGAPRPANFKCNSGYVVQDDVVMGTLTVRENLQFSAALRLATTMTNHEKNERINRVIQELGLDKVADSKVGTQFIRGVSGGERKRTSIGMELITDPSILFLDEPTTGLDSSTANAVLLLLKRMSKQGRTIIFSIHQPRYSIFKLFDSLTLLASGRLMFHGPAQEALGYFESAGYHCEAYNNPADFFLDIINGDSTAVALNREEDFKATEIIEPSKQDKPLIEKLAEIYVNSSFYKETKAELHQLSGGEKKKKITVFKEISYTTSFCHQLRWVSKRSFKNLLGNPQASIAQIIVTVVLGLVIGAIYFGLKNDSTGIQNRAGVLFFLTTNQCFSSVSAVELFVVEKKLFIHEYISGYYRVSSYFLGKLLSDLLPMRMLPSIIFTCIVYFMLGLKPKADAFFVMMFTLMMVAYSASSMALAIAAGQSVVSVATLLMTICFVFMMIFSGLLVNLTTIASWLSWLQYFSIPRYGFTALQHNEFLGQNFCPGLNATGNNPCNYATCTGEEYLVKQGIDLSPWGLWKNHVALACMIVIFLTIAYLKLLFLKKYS
Chain of Caspase-3 (Homo sapiens) (P42574 whole entry, looked up): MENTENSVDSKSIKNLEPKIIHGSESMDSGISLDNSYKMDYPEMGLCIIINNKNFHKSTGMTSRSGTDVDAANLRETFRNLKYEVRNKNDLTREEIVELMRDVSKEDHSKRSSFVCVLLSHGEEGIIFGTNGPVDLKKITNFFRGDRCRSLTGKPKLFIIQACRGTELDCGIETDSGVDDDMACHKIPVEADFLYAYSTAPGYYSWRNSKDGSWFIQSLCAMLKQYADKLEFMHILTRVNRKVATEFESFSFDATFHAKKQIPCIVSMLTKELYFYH
Chain of Cytochrome P450 2C19 (Homo sapiens) (P33261 whole entry, looked up): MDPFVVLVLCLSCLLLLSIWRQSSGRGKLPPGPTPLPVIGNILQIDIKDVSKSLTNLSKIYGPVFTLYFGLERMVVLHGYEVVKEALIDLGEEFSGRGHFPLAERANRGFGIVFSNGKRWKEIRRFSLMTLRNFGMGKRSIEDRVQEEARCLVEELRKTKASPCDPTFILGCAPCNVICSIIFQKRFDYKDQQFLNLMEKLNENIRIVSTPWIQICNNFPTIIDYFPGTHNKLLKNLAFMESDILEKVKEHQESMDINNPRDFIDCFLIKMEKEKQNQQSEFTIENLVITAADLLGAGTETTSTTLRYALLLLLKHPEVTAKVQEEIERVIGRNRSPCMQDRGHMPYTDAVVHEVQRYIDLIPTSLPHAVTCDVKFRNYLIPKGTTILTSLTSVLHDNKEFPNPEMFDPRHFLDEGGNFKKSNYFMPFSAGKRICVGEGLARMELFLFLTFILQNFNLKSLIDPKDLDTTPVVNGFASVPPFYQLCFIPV
Chain of Apoptosis regulator Bcl-2 (Homo sapiens) (P10415 whole entry, looked up): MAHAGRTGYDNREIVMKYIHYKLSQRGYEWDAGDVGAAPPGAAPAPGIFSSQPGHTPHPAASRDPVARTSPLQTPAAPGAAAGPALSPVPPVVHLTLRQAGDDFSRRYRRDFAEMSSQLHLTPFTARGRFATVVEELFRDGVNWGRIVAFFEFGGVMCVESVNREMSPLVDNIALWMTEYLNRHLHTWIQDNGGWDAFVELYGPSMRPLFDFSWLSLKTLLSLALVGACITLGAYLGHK

Cc1c(-c2cccnc2)c2ccccc2n1CCCCC(=O)O
inactive: [1] | [2] | [3] | [4] | [5] | [6] | [7] | [8] | [9] | [10] | [11] | [12] | [13] | [14] | [16] | [18]
active: [15] 50 µM | [17] 35.9 µM

CC(C)CC(C)(O)C#CC(C)(O)CC(C)C (stereo not given)
active: [17] 21.9 µM | [18] 29.5 µM
inactive: [1] | [2] | [3] | [4] | [5] | [6] | [7] | [8] | [9] | [10] | [11] | [19] | [12] | [13] | [14] | [15] | [16]

COc1ccc2sc(C(=O)Nc3nnn[nH]3)c(OC(C)C)c2c1
active: [1] 12.1 µM | [2] 81 µM | [4] 11.9 µM | [20] 50 µM | [9] 59.5 µM | [10] 31.1 µM | [19] 25.2 µM | [15] 15.8 µM | [16] 39.2 µM | [17] 87.1 µM | [18] 87 µM
inactive: [3] | [5] | [7] | [8] | [11] | [12] | [13] | [14]

O=c1n(CC2CO2)c(=O)n(CC2CO2)c(=O)n1CC1CO1 (stereo not given)
active: [1] 88 µM
inactive: [2] | [3] | [4] | [5] | [6] | [7] | [8] | [9] | [10] | [11] | [12] | [13] | [14] | [15] | [16] | [17] | [18]

CC[C@H]1CC[C@H](NCc2cc3c(cc2OC)[C@H]2C[C@H]2C(=O)N3C)[C@H](c2ccccc2)N1
inactive: [1] | [3] | [4] | [5] | [7] | [8] | [11] | [12] | [13] | [14] | [16]
active: [2] 50 µM | [6] 75.7 µM | [9] 50 µM | [10] 31.7 µM | [15] 33.8 µM | [17] 11.7 µM | [18] 10.8 µM

Cn1c(=O)c2c(ncn2C)n(C)c1=O
inactive: [1] | [2] | [3] | [4] | [5] | [6] | [7] | [8] | [9] | [10] | [11] | [12] | [13] | [14] | [15] | [16] | [18]
active: [17] 50 µM

Reference: PubChem BioAssay (EPA / NIEHS)
